Measured values as given in PubChem BioAssay (NCATS).
Results filed as inconclusive are left out. Entries that show only a call come without a potency. The source made the active and inactive calls. Calls follow the shape of the dose curve; as a rule, active = well fitted inhibition curve with a large enough effect; inconclusive = small, poorly fitted or top-dose-only effect; inactive = flat fitted curve, though single readings scatter.

Legend:
Test in all cases: qHTS profiling for inhibitors of Plasmodium falciparum proliferation (AID 504749); also: nearly all actives have a fitted effect of over 60% in size
Details in all cases: P. falciparum in erythrocytes, SYBR Green DNA, 72 h; series mostly up to 28.7 µM
CP238 = test system: CP238
How it was run: (§1)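 In a 72 h erythrocytic culture (37 C, humidified, 5% CO2) at 2.5% hematocrit and 0.3% starting parasitemia, compounds were tested; SYBR Green I in detergent lysis buffer stained parasite DNA overnight.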

CP247 = test system: CP247
How it was run: as §1

CP250 = test system: CP250
How it was run: as §1

CP260 = test system: CP260
How it was run: as §1

CP262 = test system: CP262
How it was run: as §1

CP265 = test system: CP265
How it was run: as §1

CP286 = test system: CP286
How it was run: as §1

CP335 = test system: CP335
How it was run: as §1

DFO2036 = test system: DFO2036
How it was run: as §1

CP256 = test system: CP256
How it was run: as §1

CP266 = test system: CP266
How it was run: as §1

CP297 = test system: CP297
How it was run: as §1

CP315 = test system: CP315
How it was run: as §1

CP252 = test system: CP252
How it was run: as §1

CP268 = test system: CP268
How it was run: as §1

CP269 = test system: CP269
How it was run: as §1

CP305 = test system: CP305
How it was run: as §1

CP325 = test system: CP325
How it was run: as §1

CP329 = test system: CP329
How it was run: as §1

CP291 = test system: CP291
How it was run: as §1
Potency is read from the fitted curve at half-maximal effect.

## O=C(CCCN1CCC(O)(c2cccc(C(F)(F)F)c2)CC1)c1ccc(F)cc1
CP238
  Potency: 12.6 µM (active)
CP247
  Potency: 7.08 µM (active)
CP250
  Potency: 10 µM (active)
CP260
  Potency: 11.2 µM (active)
CP262
  Potency: 10.7 µM (active)
CP265
  Potency: 10 µM (active)
CP286
  Potency: 10 µM (active)
CP335
  Potency: 9.53 µM (active)
DFO2036
  Potency: 10 µM (active)

## c1cc(CN2CCCCC2)cc(OCCCNc2nc3ccccc3s2)c1
CP262
  Potency: inactive

## CN(C)CC/C=C1\c2ccccc2COc2ccccc21
CP250
  Potency: inactive
CP256
  Potency: inactive
CP262
  Potency: inactive
CP265
  Potency: 11.2 µM (active)
CP266
  Potency: inactive
CP297
  Potency: inactive
CP315
  Potency: inactive
DFO2036
  Potency: inactive

## CCOC(=O)C1=C(C)NC(C)=C(C(=O)OC)C1c1cccc([N+](=O)[O-])c1 (stereo not given)
CP238
  Potency: 10 µM (active)
CP252
  Potency: 11.2 µM (active)
CP266
  Potency: inactive
CP315
  Potency: inactive

## CNCCC(Oc1ccccc1OC)c1ccccc1 (stereo not given)
CP250
  Potency: inactive
CP262
  Potency: inactive
CP266
  Potency: inactive
CP297
  Potency: inactive
CP315
  Potency: inactive

## CN(C(=O)CCCOc1ccc2[nH]c(=O)ccc2c1)C1CCCCC1
CP238
  Potency: inactive
CP250
  Potency: inactive
CP252
  Potency: inactive
CP256
  Potency: inactive
CP260
  Potency: inactive
CP262
  Potency: inactive
CP265
  Potency: inactive
CP268
  Potency: inactive
CP269
  Potency: inactive
CP286
  Potency: inactive
CP305
  Potency: inactive
CP315
  Potency: inactive
CP325
  Potency: inactive
CP329
  Potency: inactive
CP335
  Potency: inactive
DFO2036
  Potency: inactive

## CCc1cccc(N(C)C(N)=Nc2cccc3ccccc23)c1
CP262
  Potency: inactive
CP286
  Potency: 8.91 µM (active)
CP315
  Potency: inactive

## COC(=O)[C@H]1[C@H]2C[C@@H]3c4[nH]c5cc(OC)ccc5c4CCN3C[C@H]2C[C@@H](OC(=O)c2cc(OC)c(OC)c(OC)c2)[C@@H]1OC
CP238
  Potency: 11.2 µM (active)
CP247
  Potency: 11.2 µM (active)
CP252
  Potency: 11.2 µM (active)
CP260
  Potency: 11.2 µM (active)
CP268
  Potency: 15.1 µM (active)
CP269
  Potency: 9.53 µM (active)
CP286
  Potency: 11.2 µM (active)
CP291
  Potency: 15.1 µM (active)
CP297
  Potency: 3.38 µM (active)
CP315
  Potency: 16.9 µM (active)
CP325
  Potency: 13.5 µM (active)
CP329
  Potency: 13.5 µM (active)
CP335
  Potency: 8.49 µM (active)

## COc1ccc(CCN(C)CCCC(C#N)(c2cc(OC)c(OC)c(OC)c2)C(C)C)cc1OC (stereo not given)
CP250
  Potency: inactive
CP265
  Potency: inactive
CP266
  Potency: inactive

## CN(C)CCOC(=O)COc1ccc(Cl)cc1
CP238
  Potency: inactive
CP250
  Potency: inactive
CP252
  Potency: inactive
CP256
  Potency: inactive
CP260
  Potency: inactive
CP262
  Potency: inactive
CP265
  Potency: inactive
CP268
  Potency: inactive
CP269
  Potency: inactive
CP286
  Potency: inactive
CP291
  Potency: inactive
CP297
  Potency: inactive
CP305
  Potency: inactive
CP315
  Potency: inactive
CP329
  Potency: inactive
CP335
  Potency: inactive
DFO2036
  Potency: inactive

## CC(C)NNC(=O)c1ccncc1
CP238
  Potency: inactive
CP247
  Potency: inactive
CP250
  Potency: inactive
CP260
  Potency: inactive
CP262
  Potency: inactive
CP265
  Potency: inactive
CP266
  Potency: inactive
CP268
  Potency: inactive
CP269
  Potency: inactive
CP286
  Potency: inactive
CP291
  Potency: inactive
CP297
  Potency: inactive
CP305
  Potency: inactive
CP315
  Potency: inactive
CP325
  Potency: inactive
CP329
  Potency: inactive
CP335
  Potency: inactive
DFO2036
  Potency: 7.94 µM (active)

## CCCCCCCC/C=C\CCCCCCCC(=O)NCc1ccc(O)c(OC)c1
CP247
  Potency: 7.08 µM (active)
CP256
  Potency: 11.2 µM (active)
CP262
  Potency: inactive
CP265
  Potency: 10 µM (active)
CP266
  Potency: inactive
CP268
  Potency: inactive
CP269
  Potency: inactive
CP297
  Potency: inactive
CP305
  Potency: inactive
CP315
  Potency: inactive
CP325
  Potency: inactive
CP329
  Potency: inactive

## NC(N)=N/N=C/c1c(Cl)cccc1Cl
CP262
  Potency: 13.5 µM (active)
CP286
  Potency: 11.2 µM (active)

## CN(C)CC[C@@H](c1ccc(Br)cc1)c1ccccn1
CP250
  Potency: inactive
CP260
  Potency: inactive
CP262
  Potency: inactive
CP266
  Potency: inactive
CP286
  Potency: inactive
CP305
  Potency: inactive
CP315
  Potency: inactive
CP325
  Potency: inactive
DFO2036
  Potency: inactive

## CC1=NS(=O)(=O)c2cc(Cl)ccc2N1
CP260
  Potency: inactive
CP262
  Potency: inactive
CP265
  Potency: inactive
CP266
  Potency: inactive
CP268
  Potency: inactive
CP269
  Potency: inactive
CP286
  Potency: inactive
CP291
  Potency: inactive
CP297
  Potency: inactive
CP305
  Potency: inactive
CP315
  Potency: inactive
CP325
  Potency: inactive
CP329
  Potency: inactive
CP335
  Potency: inactive
DFO2036
  Potency: inactive

## CC(=O)[C@]1(O)Cc2c(O)c3c(c(O)c2[C@@H](O[C@H]2C[C@H](N)[C@H](O)[C@H](C)O2)C1)C(=O)c1ccccc1C3=O
CP238
  Potency: 7.08 µM (active)
CP250
  Potency: 6.31 µM (active)
CP252
  Potency: 7.94 µM (active)
CP256
  Potency: 10 µM (active)
CP260
  Potency: 2 µM (active)
CP262
  Potency: 12 µM (active)
CP266
  Potency: 8.49 µM (active)
CP268
  Potency: 9.53 µM (active)
CP269
  Potency: 10.7 µM (active)
CP286
  Potency: 1.41 µM (active)
CP291
  Potency: 9.53 µM (active)
CP305
  Potency: 8.49 µM (active)
CP315
  Potency: 15.1 µM (active)
CP329
  Potency: 10.7 µM (active)
CP335
  Potency: 1.69 µM (active)
DFO2036
  Potency: 3.55 µM (active)

## OCCN1CCN(CC/C=C2/c3ccccc3Sc3ccc(C(F)(F)F)cc32)CC1
CP247
  Potency: 8.91 µM (active)
CP250
  Potency: 12.6 µM (active)
CP252
  Potency: 7.94 µM (active)
CP256
  Potency: 3.98 µM (active)
CP260
  Potency: 12.6 µM (active)
CP262
  Potency: 6.01 µM (active)
CP268
  Potency: 13.5 µM (active)
CP269
  Potency: 4.78 µM (active)
CP286
  Potency: 8.91 µM (active)
CP291
  Potency: 9.53 µM (active)
CP297
  Potency: 6.75 µM (active)
CP305
  Potency: 7.57 µM (active)
CP325
  Potency: 6.01 µM (active)
CP329
  Potency: 6.75 µM (active)
CP335
  Potency: 4.26 µM (active)

## CCCC(C(=O)OCCN(CC)CC)(c1ccccc1)c1ccccc1
CP247
  Potency: 8.91 µM (active)
CP265
  Potency: 10 µM (active)
CP269
  Potency: 12 µM (active)
CP286
  Potency: 12.6 µM (active)
CP291
  Potency: 13.5 µM (active)
CP335
  Potency: 8.49 µM (active)

## CC(C)[N+](C)(CCOC(=O)C1c2ccccc2Oc2ccccc21)C(C)C
CP266
  Potency: inactive
CP315
  Potency: inactive

## CCCN1C[C@H](CSC)C[C@@H]2c3cccc4[nH]cc(c34)C[C@H]21
CP250
  Potency: inactive
CP256
  Potency: 8.91 µM (active)
CP262
  Potency: inactive
CP266
  Potency: inactive
CP269
  Potency: inactive
CP297
  Potency: inactive
CP305
  Potency: inactive
CP315
  Potency: inactive
CP325
  Potency: inactive
CP329
  Potency: inactive
DFO2036
  Potency: inactive

## COC(=O)[C@@H](N)Cc1ccc(O)c(O)c1
CP238
  Potency: inactive
CP252
  Potency: inactive
CP256
  Potency: inactive
CP260
  Potency: inactive
CP265
  Potency: inactive
CP266
  Potency: inactive
CP268
  Potency: inactive
CP286
  Potency: inactive
CP291
  Potency: inactive
CP297
  Potency: inactive
CP305
  Potency: inactive
CP315
  Potency: inactive
CP325
  Potency: inactive
CP329
  Potency: inactive
DFO2036
  Potency: inactive
